For test [1], the target named is T1, Hexokinase-4 (Homo sapiens) + Glucokinase regulatory protein (Homo sapiens) (UniProt P35557+Q14397). Nature of the test: qHTS assay for inhibitors of recombinant human GCK-GKRP interaction: ADP-Glo assay (AID 743206).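 Note: plate controls were DMSO plus enzyme for no effect and no enzyme for full effect.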 In short, it runs like this: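 GST-GCK and FLAG-GKRP (15 nM each in the dispensed mix, with 2 uM S6P) react with 0.4 mM ATP and 5 mM glucose (final) in Hepes pH 7.6 for 60 min at room temperature. ADP is measured by ADP-Glo luminescence.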
For orientation: Quantitative high-throughput screening tests each substance at several concentrations.

The target of test [2] is T1, Hexokinase-4 (Homo sapiens) + Glucokinase regulatory protein (Homo sapiens). Briefly: qHTS assay for inhibitors of recombinant human GCK-GKRP interaction: HTRF assay (AID 743207).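 Note: 0% = DMSO with GCK present and -100% = DMSO wells lacking GCK.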 In outline:
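5 nM GST-GCK + 5 nM FLAG-GKRP + 2 uM S6P, pH 7.1 buffer (25 mM Hepes, 2 mM MgCl2, 25 mM KCl, 1 mM DTT, Tween/BSA); pin-transferred cpd; anti-FLAG XL665/anti-GST K; 60 min RT; HTRF.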

Test [3] in a line: qHTS Assay for Identifying Gametocytocidal Compounds (AID 743244).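 Note: % is set by controls: 0 for no effect and ±100 for the full control effect; actives lower the fluorescent signal which means gametocytes are killed.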 As to conditions: P. falciparum 3D7 stage III-V gametocytes, alamarBlue, 72 h; max response: hits give low values. In outline: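 Late gametocytes (III–V), P. falciparum 3D7; 72 h drug, then 24 h alamarBlue; resazurin reduction read by fluorescence.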
Test [4] in a line: qHTS assay for measurement of the activity of small molecule inhibitors on Zika virus induced Caspase-3 activity in human iPSC derived neural progenitor cells (hNPCs) (AID 1224857). Note: % of control where 0% means no effect; nearly all actives have a fitted effect of over 65% in size. In outline: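 Caspase-3/7 induction by a 6-hour ZIKV infection was quantified with a luminescent Caspase-Glo 3/7 reagent incubated 30 minutes at room temperature. Compounds were preincubated with hNPCs for 1 hour; inhibition was calculated against uninfected and infected control wells.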

Test [5] is described as follows: Natriuretic polypeptide receptor (hNpr1) antagonism - Pilot counterscreen GloSensor control cell line (AID 1347045; calls by dose curve; note: series mostly up to about 38 µM; % is set by controls: 0 for no effect and ±100 for the full control effect). In short, it runs like this: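 This counterscreen uses HEK293 cells expressing the GIP/pGS-40F cGMP biosensor. Compound-treated cells are challenged with 50 uM sodium nitroprusside, and the luciferase signal is compared before and after stimulation.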
(In general: Counterscreens check selectivity or assay interference.)

In test [6] the target is Atrial natriuretic peptide receptor 1 (Homo sapiens) (UniProt P16066). Briefly: Natriuretic polypeptide receptor (hNpr1) antagonism - Pilot screen (AID 1347049; calls by dose curve;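 note: agonist-evoked cGMP luminescence read 20 min after hNppA addition; series mostly up to about 58 µM; % is set by controls: 0 for no effect and ±100 for the full control effect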). In outline:
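Readout is cGMP-driven firefly luciferase luminescence in HEK293 cells carrying hNpr1 and a PDE5-domain GloSensor, read before and 20 min after 0.1 nM hNppA stimulation. Cells had 2% substrate reagent for 2 h and test compound for 30 min.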

Test [7] deals with Atrial natriuretic peptide receptor 2 (Homo sapiens) (UniProt P20594). Briefly: Natriuretic polypeptide receptor (hNpr2) antagonism - Pilot subtype selectivity assay (AID 1347050; calls by dose curve; note: % is set by controls: 0 for no effect and ±100 for the full control effect). In outline: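 Pilot selectivity screen against hNpr2: HEK293 cGMP-sensor cells are treated with LOPAC1280 compounds, then with hNppC peptide at 1 nM final. The cGMP-driven luminescence change over 20 min at room temperature is the read-out.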

Test [8] in a line: NS1 protein of Zika virus - qHTS assay to identify small molecule inhibitors in human HEK 293 cells (AID 1347053).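 Note: series mostly up to about 46 µM; plate controls were infected untreated cells for no effect and uninfected cells for full effect; nearly all actives have a fitted effect of over 55% in size.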 In outline:
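HEK 293; 20 h pre-culture, 37 C/5% CO2; cpd 1 h pre-infection; ZIKV MR766, MOI = 0.5, 24 h, 37 C; TR-FRET NS1 readout (two anti-NS1 Abs); norm. to no-virus vs infected.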

The nature of test [9]: qHTS assay for measurement of the activity of small molecule inhibitors on Zika virus induced Caspase-3 activity in human astrocytoma cells (AID 1224859).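 Note: plate controls were ZIKV-infected untreated cells for no effect and uninfected cells for full effect.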 In short, it runs like this:
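In SNB-19 cells plated at 250 cells/well and grown 16-20 h, compounds were applied 1 h before ZIKV (2 FFU/cell). Six hours later caspase-3/7 luminescence was recorded.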

A short description of test [10]: P-glycoprotein substrates identified in KB-3-1 adenocarcinoma cell line, qHTS therapeutic library screen (AID 1346986).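 Note: potency is the fitted concentration of half-maximal effect; potency is for cytotoxicity meaning loss of cell viability; nearly all actives have a fitted effect of over 60% in size.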 In outline: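 Counter-screen: cherry-picked hits retested in the KB pair and in HEK-293 pcDNA/MDR-19 cells ± tariquidar. Primary screen used 72 h CellTiter-Glo viability in KB-3-1 and KB-8-5-11.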
Test [11] is described as follows: P-glycoprotein substrates identified in KB-8-5-11 adenocarcinoma cell line, qHTS therapeutic library screen (AID 1346987). Note: potency is the fitted concentration of half-maximal effect; nearly all actives have a fitted effect of over 65% in size. In short, it runs like this: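 P-gp-mediated resistance screen: KB-8-5-11 cells treated 72 h with compounds in dose-response. CellTiter-Glo viability.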

Values without a mark were called inactive. Records with an inconclusive call do not appear. Active and inactive are the calls of the source. Unless noted, calls come from the whole dose curve; as a rule, active = well fitted curve in the direction sought with a large enough effect; inconclusive = small, poorly fitted or top-dose-only effect, or another doubt; inactive = no such curve, though single readings can be large; an effect the other way counts as inactive or inconclusive.

We go through 16 compounds from PubChem BioAssay (NCATS).

Atrial natriuretic peptide receptor 2 (Homo sapiens), sequence (P20594 whole entry, looked up): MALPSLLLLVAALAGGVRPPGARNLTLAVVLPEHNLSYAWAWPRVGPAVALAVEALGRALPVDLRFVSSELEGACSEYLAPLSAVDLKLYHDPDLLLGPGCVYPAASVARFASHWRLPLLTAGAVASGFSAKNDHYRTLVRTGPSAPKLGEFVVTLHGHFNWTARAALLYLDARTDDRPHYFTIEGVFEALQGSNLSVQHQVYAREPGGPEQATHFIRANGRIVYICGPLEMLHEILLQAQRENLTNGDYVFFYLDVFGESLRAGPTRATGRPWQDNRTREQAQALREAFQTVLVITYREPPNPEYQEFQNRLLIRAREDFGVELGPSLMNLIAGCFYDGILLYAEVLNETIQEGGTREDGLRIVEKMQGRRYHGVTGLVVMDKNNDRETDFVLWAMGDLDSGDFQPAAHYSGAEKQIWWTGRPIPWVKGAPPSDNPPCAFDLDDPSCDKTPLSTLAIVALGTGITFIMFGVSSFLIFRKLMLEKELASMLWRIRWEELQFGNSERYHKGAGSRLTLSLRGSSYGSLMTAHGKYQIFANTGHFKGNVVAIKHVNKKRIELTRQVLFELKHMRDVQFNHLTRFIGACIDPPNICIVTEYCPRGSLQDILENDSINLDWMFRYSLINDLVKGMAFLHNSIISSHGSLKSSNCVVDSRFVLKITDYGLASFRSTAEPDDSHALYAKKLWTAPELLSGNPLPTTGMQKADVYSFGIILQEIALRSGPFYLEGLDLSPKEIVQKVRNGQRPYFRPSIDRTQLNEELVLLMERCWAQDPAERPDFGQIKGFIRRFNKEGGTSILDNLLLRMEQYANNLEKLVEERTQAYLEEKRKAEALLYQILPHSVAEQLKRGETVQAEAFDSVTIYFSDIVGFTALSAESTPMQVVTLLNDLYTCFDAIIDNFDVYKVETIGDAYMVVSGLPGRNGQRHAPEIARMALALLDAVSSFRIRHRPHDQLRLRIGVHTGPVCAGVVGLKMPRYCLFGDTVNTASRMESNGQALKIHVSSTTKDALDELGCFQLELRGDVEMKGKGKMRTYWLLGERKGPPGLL
T1 sequence (P35557 whole entry, looked up): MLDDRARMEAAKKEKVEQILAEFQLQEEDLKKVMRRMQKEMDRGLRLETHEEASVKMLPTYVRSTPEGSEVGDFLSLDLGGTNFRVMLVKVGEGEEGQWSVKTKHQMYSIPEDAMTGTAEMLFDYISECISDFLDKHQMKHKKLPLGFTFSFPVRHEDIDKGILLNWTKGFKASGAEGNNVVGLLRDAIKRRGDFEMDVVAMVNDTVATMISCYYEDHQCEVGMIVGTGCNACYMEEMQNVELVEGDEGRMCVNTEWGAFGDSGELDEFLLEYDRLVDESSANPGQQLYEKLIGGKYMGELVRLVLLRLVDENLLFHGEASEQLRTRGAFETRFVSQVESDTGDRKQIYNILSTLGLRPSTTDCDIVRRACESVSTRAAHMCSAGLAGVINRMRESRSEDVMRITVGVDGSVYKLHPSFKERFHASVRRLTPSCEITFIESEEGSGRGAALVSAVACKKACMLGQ
T1 sequence (Q14397 whole entry, looked up): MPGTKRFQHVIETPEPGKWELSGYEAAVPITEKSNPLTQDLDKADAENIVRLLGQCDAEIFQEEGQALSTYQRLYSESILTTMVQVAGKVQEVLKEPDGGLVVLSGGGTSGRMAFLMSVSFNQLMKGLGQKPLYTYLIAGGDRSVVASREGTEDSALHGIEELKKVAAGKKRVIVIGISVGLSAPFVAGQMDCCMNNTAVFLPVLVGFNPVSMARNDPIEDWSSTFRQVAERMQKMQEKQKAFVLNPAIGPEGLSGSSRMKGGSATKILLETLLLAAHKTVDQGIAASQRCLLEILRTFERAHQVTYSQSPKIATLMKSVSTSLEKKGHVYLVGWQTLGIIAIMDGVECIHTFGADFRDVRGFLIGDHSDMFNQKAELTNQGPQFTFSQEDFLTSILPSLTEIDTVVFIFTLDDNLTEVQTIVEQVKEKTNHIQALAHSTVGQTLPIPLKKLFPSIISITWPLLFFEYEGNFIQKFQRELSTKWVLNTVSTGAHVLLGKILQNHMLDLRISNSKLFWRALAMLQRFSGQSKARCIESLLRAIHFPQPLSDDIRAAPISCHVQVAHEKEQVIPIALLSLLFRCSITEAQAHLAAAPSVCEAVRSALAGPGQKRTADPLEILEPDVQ
Atrial natriuretic peptide receptor 1 (Homo sapiens), sequence (P16066 whole entry, looked up): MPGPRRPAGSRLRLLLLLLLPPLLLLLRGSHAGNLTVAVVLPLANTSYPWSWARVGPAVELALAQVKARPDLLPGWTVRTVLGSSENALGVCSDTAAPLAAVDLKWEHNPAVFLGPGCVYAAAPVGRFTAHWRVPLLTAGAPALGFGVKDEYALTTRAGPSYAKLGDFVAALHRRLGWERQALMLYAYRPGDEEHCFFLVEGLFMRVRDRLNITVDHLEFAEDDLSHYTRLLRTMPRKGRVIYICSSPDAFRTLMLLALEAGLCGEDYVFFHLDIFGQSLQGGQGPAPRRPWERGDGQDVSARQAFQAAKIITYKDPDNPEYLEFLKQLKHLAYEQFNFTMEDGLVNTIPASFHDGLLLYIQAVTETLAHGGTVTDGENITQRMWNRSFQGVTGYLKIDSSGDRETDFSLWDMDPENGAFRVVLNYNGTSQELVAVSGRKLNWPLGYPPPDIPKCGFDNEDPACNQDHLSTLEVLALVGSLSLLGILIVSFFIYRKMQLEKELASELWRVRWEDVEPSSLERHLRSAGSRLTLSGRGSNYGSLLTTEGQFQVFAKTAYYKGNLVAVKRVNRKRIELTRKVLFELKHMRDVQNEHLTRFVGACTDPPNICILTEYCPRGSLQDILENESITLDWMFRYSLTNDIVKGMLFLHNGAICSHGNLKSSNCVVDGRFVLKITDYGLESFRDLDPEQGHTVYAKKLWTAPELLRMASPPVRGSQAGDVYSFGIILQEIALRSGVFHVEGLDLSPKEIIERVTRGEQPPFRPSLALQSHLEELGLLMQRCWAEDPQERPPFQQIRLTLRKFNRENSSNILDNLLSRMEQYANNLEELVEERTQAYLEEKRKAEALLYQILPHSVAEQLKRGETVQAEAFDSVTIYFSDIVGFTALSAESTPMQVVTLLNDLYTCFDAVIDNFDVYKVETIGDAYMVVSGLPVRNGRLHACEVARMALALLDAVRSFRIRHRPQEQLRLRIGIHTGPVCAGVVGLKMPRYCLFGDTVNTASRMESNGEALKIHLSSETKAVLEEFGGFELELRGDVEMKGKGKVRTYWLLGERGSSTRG

As for `CCn1c(=O)[nH]c2cc(Cl)c(Cl)cc21`, the Potency result in [1], in [2], in test [4], in test [5], in test [6] and in test [7] was “inactive” in each case. Besides, the Potency entry in test [8] is “inactive”. Further, the max response in [3] is 24.6%.

For the compound `OCC1NCC(O)C(O)C1O` (centres undefined), the Potency entry in test [1], in test [2], in [4], in [5], in test [6] and in test [7] was “inactive” throughout. Besides, in test [8], the Potency entry was “inactive”.

Take `CC1CNCCN1S(=O)(=O)c1cccc2cnccc12` (centres undefined): the Potency result in [2], in test [4], in test [5] and in [6] was “inactive” in each case. The max response in test [3] is 22.5%.

With `CCc1ccc2c(-c3cccc(Cl)c3)nc(=O)n(CC)c2n1`, the Potency result in test [2], in [4], in test [5], in test [6], in [7] and in test [8] was “inactive” throughout. Further, the max response in test [3] is 15.8%.

As for `CC(=O)/C(C)=N/O`, the Potency entry in [1], in [2], in test [4], in [5], in [6] and in test [7] was “inactive” throughout. In test [8], the Potency result was “inactive”. The max response in test [3] was -4.63%.

For `Cc1cc(Cn2cnc3c2C[C@@H](C(=O)O)N(C(=O)C(c2ccccc2)c2ccccc2)C3)ccc1N`, the Potency result in [1], in test [2], in test [4], in test [5], in test [6] and in test [7] was “inactive” each time. Also, the Potency entry in [8] is “inactive”. The max response in [3] was -5.22%.

`NC(=O)c1cc[n+](CC2=C(C(=O)O)N3C(=O)[C@@H](NC(=O)[C@@H](c4ccccc4)S(=O)(=O)[O-])[C@H]3SC2)cc1`: the Potency entry in test [1], in [2], in test [4], in test [6] and in test [7] was “inactive” in each case. In addition, the max response in test [3] is 7.28%.

On to `Cc1ccc2c(c1)C(N1CCN(C)CC1)=Nc1cccnc1N2`, for which the Potency entry in test [1], in test [2], in test [4], in test [5], in test [6] and in test [8] was “inactive” throughout. Further, the max response in test [3] was 23%.

For the compound `COc1cc(CC(=O)O)ccc1O`, the Potency entry in [1], in test [2], in test [4], in test [5], in [6] and in test [7] was “inactive” in each case.

Turning to `CC1=C(C(=O)O)N2C(=O)[C@@H](NC(=O)C(N)C3=CCC=CC3)[C@H]2SC1` (some centres undefined), the Potency entry in [2], in test [4], in test [5], in test [6], in test [7] and in [8] was “inactive” throughout. Also, in test [3], the max response was 5.72%.

`CC1CCN(CC[C@H]2CCCN2S(=O)(=O)c2cccc(O)c2)CC1`: the Potency entry in test [1], in test [2], in [9], in [5], in test [6] and in test [7] was “inactive” in each case. The Potency entry in [8] is “inactive”. For the same compound, the max response in test [3] is 10.9%.

For the compound `CC(C)NC[C@H](O)COc1cccc2ccccc12`, the Potency entry in [1], in [2], in [5], in [7] and in [8] was “inactive” in each case.

Consider `Nc1ncnc2c1c(-c1ccc(Oc3ccccc3)cc1)cn2C1CCCC1`, for which the Potency entry in [1], in test [2], in test [6], in test [7] and in [8] was “inactive” each time. Moreover, the max response in test [3] was 4.42%. Further, the Potency is 1.64 µM (active) in test [10] and 14.6 µM (active) in test [11].

On to `CC(C)NCC(O)COc1ccc(CC(N)=O)cc1` (centres undefined), for which the Potency entry in test [2], in test [9], in [6], in test [7] and in test [8] was “inactive” throughout. Further, the max response in test [3] was 27.5%.

Consider `C=CC[C@H](N)C(=O)O`, for which the Potency entry in test [1], in test [2], in test [5], in [6] and in [7] was “inactive” each time. Besides, the max response in test [3] is 18.7%.

Turning to `CNc1cc(NS(=O)(=O)c2ccc(N)cc2)nc(NC)n1`, the Potency result in test [1], in test [2], in test [9], in test [5], in test [6] and in [7] was “inactive” throughout. The Potency entry in test [8] was “inactive”.
